Assay outcomes as filed in PubChem.
A selection: hits, their analogues and other compounds. The true share with any hit is near 2.8%.
SNCA viab count – GF-AFC viability counterscreen for inhibitors of alpha-synuclein gene (SNCA) expression; HEK-293-SNCA-luc viability, GF-AFC fluorescence, 24 h; Potency, µM (doses to about 57.1 µM), without a hit: at the highest dose activity change, negative = cytotoxicity, hits mostly cytotoxic; 150,000 compounds, 0.12% hits; AID 1671193, 2021;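 also: potency is read from the fitted curve at half-maximal effect; 0% = DMSO-treated cells and -100% = medium-only wells without cells; nearly all actives have a fitted effect of over 30% in size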
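HEK-293-SNCA-luc cells (1500/well) plated 24 h, then exposed 24 h to a dilution series; GF-AFC added 30 min at 37C, fluorescence 405/540 nm; normalised to medium-only and DMSO wells, Hill fit.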
SNCA expr inh – Primary qHTS assay for inhibitors of alpha-synuclein gene (SNCA) expression; Potency, µM (titrated, usually from 57.2 µM), for inactives: at the highest dose activity change, negative = inhibition, usual class: inhibitors; AID 1671194, 2021; 140,000 compounds, 0.17% hits; HEK-293 SNCA-luciferase knock-in, luminescence, 24 h;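 also: potency is read from the fitted curve at half-maximal effect; plate controls were DMSO cells for no effect and cell-free wells for full effect; nearly all actives have a fitted effect of over 45% in size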
IP6K1 inhibitor – Primary qHTS assay for small molecule inhibitors of Inositol hexaphosphate kinase 1 (IP6K1). 140,000 compounds, 0.81% hits. activity change, % (series mostly up to about 58 µM). IP6K1 kinase, ADP-Glo luminescence, 2 h; hits give low values; in the data active = activity change below about -25%; also: % is scaled to controls: 0 for no effect and ±100 for the full control effect
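ADP-Glo luminescence measures ADP made by human IP6K1 during a 2 h RT reaction with ATP/IP6 (mix at 1.3 mM/130 uM); top library doses 57.5 and 19.1 uM final.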
KDM5B inh – Primary screen for KDM5B Histone Demethylases FDH-coupled qHTS | Lysine-specific demethylase 5B (Homo sapiens), Q9UGL1 | KDM5B demethylase, FDH-coupled NADH fluorescence (FDH is formaldehyde dehydrogenase) | Potency, µM (titrated, usually from 57.7 µM), usual class: inhibitors | 220,000 compounds, 2.6% hits | AID 1347165, 2019; also: potency is read from the fitted curve at half-maximal effect; 0% is about no effect; nearly all actives have a fitted effect of over 70% in size
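KDM5BΔAP (200 nM final) in 50 mM HEPES pH 7.5, 0.01% Tween-20 was preincubated 10 min at RT with compound over a concentration range. Substrate mix (H3K4me3 12.5 µM, α-KG 25 µM, Fe²⁺, ascorbate, NAD⁺, FDH) was added, and NADH fluorescence change over 30 min gave dose-response curves.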
Starred values were filed as active, the others as inactive; i = inactive; ? = inconclusive; . = not tested or not shown; [ ] = remark or other dose. Unless noted, calls follow the shape of the dose curve; as a rule, active = well fitted curve in the direction sought with a large enough effect; inconclusive = small, poorly fitted or top-dose-only effect, or another doubt; inactive = no such curve, though single readings can be large; an effect the other way counts as inactive or inconclusive.

SMILES	SNCA viab count	SNCA expr inh	IP6K1 inhibitor	KDM5B inh
O=C(NCc1ccc(Cl)nc1)c1ccc2ccnn2c1	2%[87.6 µM]	-18%[87.6 µM]	5	35µM*
O=C(c1ccc2cc[nH]c2c1)N1CCC2(CC1)N=C(c1cccc(Br)c1)NO2	-10%	?	9	28µM*
O=C(c1cc(C2CC2)nc2onc(C3CCNCC3)c12)N1CCOCC1	5%	-5%	1	56µM*
CN(c1ccccc1)c1ccc2c(n1)CN(Cc1ccccc1)C(=O)CO2	1%[87.6 µM]	6%[87.6 µM]	-5	35µM*
CCCNc1cc(N2CCC(CCC(=O)Nc3cccc(C)c3)CC2)ncn1	-2%	2µM*	-1	i
CN1CCN(c2nc3c(S(=O)(=O)c4ccc(Br)cc4)nnn3c3ccsc23)CC1	4%	21%	18	i
CN1CCC2(C1)CN(Cc1ccccc1)c1ccc(C(=O)NCC3CC3)cc12 (configuration not stated)	9%[87.6 µM]	30%[87.6 µM]	1	35µM*
CN1Cc2cccn2CC1CNC(=O)c1ccsc1 (configuration not stated)	-16%	-11%	-11	20µM*
COc1ccc([C@H]2C[C@@H](O)[C@@H](O)[C@@H]2NCc2ccc(OC)nc2)cc1	?	?	-6	i
CC(C)(C)C1CCC(C(=O)Nc2ccc(F)cc2)CC1 (configuration not stated)	.	.	.	i
COc1ccc(-c2nc3cnccn3c2NCCC(=O)N2CCCC(C)C2)cc1 (configuration not stated)	?	21%	-3	28µM*
Cc1ccc(Cl)cc1N1CCN(CC(=O)NC2CCS(=O)(=O)C2)CC1 (configuration not stated)	.	.	.	i
COc1cccc(CN2CCC3(CC2)CN(c2ncccn2)CC3CO)n1 (configuration not stated)	0%	3%	-7	22µM*
Cc1cc(-c2cccc(CCOc3cnc4c(ccn4CC(=O)O)c3)c2)ccn1	0%[87.6 µM]	8%[87.6 µM]	-5	35µM*
CCOc1ccc(Sc2cc(C(=O)NC(C)CC)c3ccccc3n2)cc1 (configuration not stated)	-7%	24%	5	i
COc1ccc(C(=O)N2CCN(C(=O)c3cccc(-c4cccc(OC)c4)c3)CC2)cc1	5%[12.5 µM]	0%	-4	.
COc1cc(OC)cc(C(=O)N2CCCC3(C2)Nc2cccnc2NC3=NC2CCCC2)c1 (configuration not stated)	-12%	6%	5	28µM*
Cc1cccc(N2CCN(S(=O)(=O)c3ccc4oc(=O)c5ncn(C)c5c4c3)CC2)c1C	3%	-10%	23	i
CC(C)CCn1nc(C(=O)NCCc2ccc(S(N)(=O)=O)cc2)c2ccccc2c1=O	.	.	.	i
CN(C)C[C@@H]1CN(S(C)(=O)=O)C[C@H]1NC(=O)c1ccncc1	-3%	13%	26	i
COc1ccc(-n2c(SCc3ccccc3)nc3c([nH]c4ccccc43)c2=O)cc1	1%	32%	21	i
COCCCNc1ncnc2c1CN(C1CCCNC1)C(=O)CN2C (configuration not stated)	2%	7%	-6	?
Cn1c(NCCN)nc2c1c(=O)n(Cc1ccccc1)c(=O)n2C	0%	-13%	-12	?
CN1C(=O)c2ccccc2-n2c(nc3ccccc3c2=O)/C1=C/c1ccccc1	-24%	.	9	.
O=C(N1CCCC1)C1(CCO)CCN(c2ncccn2)C1 (configuration not stated)	-7%	-10%	-7	28µM*
Cc1ccc(C(=O)NC2CCCN(c3ccc(C(F)(F)F)cn3)C2)cn1 (configuration not stated)	.	.	.	i
CC(C)(O)CNc1nc(Nc2ccnc(C(F)(F)F)c2)nc(-c2cccc(C(F)(F)F)n2)n1	-15%	-1%	-12	.
Cn1ccc2c(C(=O)NCCC(N)=O)nc(-c3cccc(C(F)(F)F)c3)cc21	-13%[87.6 µM]	-17%[87.6 µM]	-2	14µM*
COc1ccccc1CCC(=O)N[C@@H]1CN(c2ncccn2)C[C@H]1CO	0%	-5%	15	18µM*
Cn1cc(-c2cnc(Nc3ccc(F)c(Cl)c3)c3c2CCO3)cn1	-3%[87.6 µM]	3%[87.6 µM]	-9	32µM*
